Data on 91 compounds can be found in ChEMBL document CHEMBL3988442, “University of Dundee, Small-Polar-MMV Screening Library” (2021).

In all, about 69,000 compounds went through this assay and about 950 (1.4%) showed an effect of 50% or more. What follows is part of a selection rich in strong results, with near analogues and random picks from the rest.

For this assay, the system named is Mycobacterium tuberculosis. The assay is described as follows: Cornell M. t heat shock assay. Further: in the data most compounds retested in dose-response had high values. The assay is classed as functional, organism-based. Set-up: dose or concentration left out as unconfirmed.
For the compound `Cc1sc2c(C3CCNCC3)nc(Nc3cccc(F)c3)n2c1C.Cl`, the “Percent Effect” value was 26.64%.

As for `CCc1cc(N(C)Cc2[nH]nc3c2CCC3)nc(N2CCOCC2)n1`, the “Percent Effect” value is given as -16.74%.

Regarding `COCc1nc(N2CC[C@H](N(C)C)C2)c2cnn(C)c2n1`, the “Percent Effect” value came out at -4.11%.

On to `Cc1cc(C(=O)N2CCN(c3nc4c(F)cccc4s3)CC2)no1`, for which the “Percent Effect” value is listed as 70.89%.

Consider `COC(=O)N1CCC2(CC1)N=C(CCC(C)C)NC2=O`, for which the “Percent Effect” value is recorded as 95.71%.

With `CC(C)n1ccnc1CN1CCOC(CC2CCCCC2)C1` (stereo unspecified), the “Percent Effect” value was found to be 50.37%.

For the compound `Cc1ccc2cc(CN(C)Cc3ccccn3)c(=O)[nH]c2c1`, the “Percent Effect” value was -6.108%.

With `O=C(Cc1cnccn1)N1C[C@H]2CC[C@@H]1CN(Cc1cscn1)C2`, the “Percent Effect” value is -4.902%.

For the compound `Cc1ncc2c(n1)CCCC2NC(=O)c1cnn(Cc2ccccc2)c1` (stereo unspecified), the “Percent Effect” value turned out to be -15.56%.

With `CC(=O)NCCNc1nc(-c2ccccn2)nc2c1c(C)nn2C`, the “Percent Effect” value is given as -12.81%.

On to `Cc1noc(C)c1-c1nc(C2CCCNC2)ccc1CO.Cl.Cl` (stereo unspecified), for which the “Percent Effect” value is listed as 6.462%.

As to `CCc1ccc2c(C3CN(S(C)(=O)=O)C3)ncn2c1`, the “Percent Effect” value is reported as -5.732%.

In the case of `COCCNC(=O)[C@@H]1C[C@@H]2CCN(c3ncccn3)C[C@H]2O1.O=C(O)C(F)(F)F`, the “Percent Effect” value turned out to be -37.39%.

As for `CC(C)Cc1nc(-c2ccnc(N3CCNCC3)n2)no1.Cl.Cl`, the “Percent Effect” value was -11.54%.

Regarding `CC(C)Nc1nc(N2CCCC2)nc2c1CN(S(C)(=O)=O)CC2`, the “Percent Effect” value is 11%.

On to `Cn1cc(C2CC(=O)NC23CCN(Cc2ccncc2)CC3)cn1.O=C(O)C(F)(F)F.O=C(O)C(F)(F)F` (stereo unspecified), for which the “Percent Effect” value is recorded as -12.84%.

Consider `O=C(O)C(F)(F)F.O=C(c1ccc(F)cc1)N1CC[C@H]2[C@H]1CCN2CC1CC1`, for which the “Percent Effect” value is recorded as -18.24%.

With `c1cncc(-c2ccc3c(c2)CCC32CCNCC2)c1`, the “Percent Effect” value came to 88.51%.

Regarding `COCCN1CCN(CCCS(C)(=O)=O)CC1C` (stereo unspecified), the “Percent Effect” value was -16.37%.

As for `O=C(NCCCNc1ccc(C(F)(F)F)cn1)c1ccccc1`, the “Percent Effect” value was determined as 26.28%.

Consider `COCCN1C(=O)[C@H]2CC[C@@H]1CN(Cc1nnc(-c3ccccc3)o1)C2`, for which the “Percent Effect” value is listed as 0.9802%.

`CC(C)(C)c1nnc(CNc2c(F)cccc2-n2cccn2)o1`: the “Percent Effect” value is 0.6342%.

For `O=C(O)C(F)(F)F.c1ccc(CN2CCc3ncnc(C4CC4)c3CC2)cc1`, the “Percent Effect” value turned out to be -16.81%.

For `CCn1c(Cn2cncn2)nnc1C1CCN(C[C@H]2[C@@H]3CNC[C@@H]32)CC1`, the “Percent Effect” value worked out at -28.34%.

Turning to `Cl.NC(=O)COc1ccc(CNCc2ccc(F)cc2)cc1`, the “Percent Effect” value is on record as -18.87%.

With `CCCc1cc(=O)n(CC(N)=O)c(-n2nc(C)cc2C)n1`, the “Percent Effect” value is given as 28.09%.

For `CN(C)CC(=O)N1CCc2sc(C(=O)N3CCN(C)CC3)cc21`, the “Percent Effect” value was 17.23%.

Consider `Cl.NC(CNS(=O)(=O)Cc1cccc2cccnc12)c1ccccc1` (stereo unspecified), for which the “Percent Effect” value is -15.27%.

For `Cc1[nH]/c(=N/C(=O)Cn2nc(N3CCOCC3)ccc2=O)sc1C`, the “Percent Effect” value is listed as -6.271%.

For `COCCCNC(=O)CN(C)C(=O)c1cc(C)ccc1O`, the “Percent Effect” value is 5.458%.

As for `O=C(NC[C@H]1CC[C@H](c2ccnc3ncnn32)CC1)C1CC1`, the “Percent Effect” value was 14.38%.

Consider `CC(=O)NC1CCN(c2cnc(C3CCNCC3)cn2)CC1.Cl`, for which the “Percent Effect” value was -24.22%.

As to `O=C(O)C(F)(F)F.O=C(O)C(F)(F)F.O=C1[C@H]2CN(Cc3ccoc3)C[C@H]2CN1CCN1CCCC1`, the “Percent Effect” value is listed as -10.49%.

As for `CCN1CCC(=O)N(C)Cc2cc(F)ccc21`, the “Percent Effect” value is given as 13.57%.

`Cn1ncc2c1C(COCC1CC1)N(Cc1ccoc1)CC2.O=C(O)C(F)(F)F.O=C(O)C(F)(F)F` (stereo unspecified): the “Percent Effect” value is given as -34.45%.

In the case of `CC(c1cccs1)N(C)Cc1cnc(-c2ccccn2)nc1` (stereo unspecified), the “Percent Effect” value was determined as 106.1%.

For `CC(C)=CCS(=O)(=O)Cc1nc(C(C)C)no1`, the “Percent Effect” value stood at 58.075%.

Take `COc1ccc2[nH]cc(C(=O)CNc3nc(C)cs3)c2c1.I`: the “Percent Effect” value came to 4.496%.

Consider `c1ccc2c(c1)CN(c1ncnc3c1CCNC3)CCO2`, for which the “Percent Effect” value stood at 22.91%.

On to `CO[C@@H]1CCN(S(=O)(=O)c2cccnc2)[C@@H]2CN(CC3CC3)C[C@@H]21.O=C(O)C(F)(F)F.O=C(O)C(F)(F)F`, for which the “Percent Effect” value is reported as -1.199%.

On to `O=C1C[C@H]2CC[C@@H](CN1)N2c1cc(-c2ccccc2F)nc2ccnn12`, for which the “Percent Effect” value is given as 8.242%.

For `O=C(O)CC(O)(CC(=O)O)C(=O)O.OC1CCCN(Cc2ccnc(-c3cccnc3)n2)C1` (stereo unspecified), the “Percent Effect” value is reported as -5.175%.

In the case of `CS(=O)(=O)CC(=O)NCC1OCCc2cn(CC3CC3)nc21` (stereo unspecified), the “Percent Effect” value is given as 11.68%.

Consider `Cl.O=C(c1cccnc1N1CCN(CCO)CC1)N1CCCC1`, for which the “Percent Effect” value was 2.64%.

For `Cc1noc(NC(=O)c2ccc(C)c(F)c2)n1`, the “Percent Effect” value was 105.5%.

In the case of `O=C(O)C(F)(F)F.O=C(O)C(F)(F)F.c1cc(CN2C[C@@H]3OCCN(CC4CCCO4)[C@@H]3C2)cs1` (stereo partly specified), the “Percent Effect” value is on record as -21.3%.

On to `O=C(O)C(F)(F)F.O=C(O)C(F)(F)F.O=C(O)C(F)(F)F.c1cncc(CN2CCC3(CC2)CC(c2cccnc2)CO3)c1` (stereo unspecified), for which the “Percent Effect” value is given as -27.59%.

Take `Cc1nc(CN(C)C2CCN(Cc3cccc4cccnc34)C2)no1` (stereo unspecified): the “Percent Effect” value was found to be 19.87%.

Regarding `O=C(O)C(F)(F)F.O=C(c1ccc(F)cc1)N1C[C@@H]2COC[C@]2(COc2cccnc2)C1`, the “Percent Effect” value came out at 37.91%.

With `CN(C)C(=O)N1C[C@@H]2CC[C@H](C1)N(Cc1nnc(-c3ccccc3)o1)C2`, the “Percent Effect” value is 16.99%.

As to `CCCC(O)CN1CCC(=O)N(CC)Cc2cc3c(cc21)OCO3` (stereo unspecified), the “Percent Effect” value stood at 53.46%.

Take `Cc1nc[nH]c1CN1C[C@@H]2CC[C@H](C1)N(C(=O)c1cnn(C)c1)C2`: the “Percent Effect” value was -6.364%.

On to `Cc1ccc(N2CCO[C@H]3CN(Cc4cnn(C)c4)C[C@H]32)nn1.O=C(O)C(F)(F)F.O=C(O)C(F)(F)F`, for which the “Percent Effect” value worked out at 3.052%.

For the compound `O=C(NCc1ccccn1)[C@@H]1CCO[C@@H]2CCN(Cc3ccoc3)C[C@H]21.O=C(O)C(F)(F)F.O=C(O)C(F)(F)F`, the “Percent Effect” value turned out to be 8.703%.

For the compound `CCc1nc(C2CCCN2Cc2nccn2Cc2ccccc2)no1` (stereo unspecified), the “Percent Effect” value is listed as 20.06%.

For the compound `COc1ccc(C)cc1CN1CCn2cccc2C1C` (stereo unspecified), the “Percent Effect” value was determined as 86.02%.

`Cc1nc(CN2C[C@@H]3CN(C(=O)c4cccn4C)C[C@@H]3C2)cs1.O=C(O)C(F)(F)F`: the “Percent Effect” value turned out to be -44.62%.

In the case of `Cc1nc(CN2CCCC(N(C)CCc3cccs3)C2)no1` (stereo unspecified), the “Percent Effect” value is 86.93%.

For `CC[C@@H]1N(C)CCC[C@]12CCC(=O)N2Cc1ccncc1.O=C(O)C(F)(F)F.O=C(O)C(F)(F)F`, the “Percent Effect” value is listed as -9.742%.

As to `CC(C)CC(=O)N1CC(=O)N(Cc2ccco2)CC(O)C1` (stereo unspecified), the “Percent Effect” value is 14.12%.

As for `CCCc1nc(NCCCO)c2c(n1)c(C)nn2CC`, the “Percent Effect” value came to 24.94%.

Regarding `Cc1ccc(C(=O)Nc2nc(C)no2)cc1`, the “Percent Effect” value was 75.29%.

Turning to `CN(C)CCNC(=O)c1sc2ccccc2c1C1CCC(CN)CC1.Cl` (stereo unspecified), the “Percent Effect” value is 20.1%.

For `Cn1ncc2c1NC(=O)CC2c1ccccc1Cl` (stereo unspecified), the “Percent Effect” value worked out at -2.735%.

As to `COCCN1C[C@@H]2[C@@H](OC)CCN(C(=O)Cc3ccsc3)[C@@H]2C1.O=C(O)C(F)(F)F`, the “Percent Effect” value was -5.727%.

Turning to `CN1C[C@@H]2CN(C(=O)C3CC=CC3)C[C@@H]2C1=O`, the “Percent Effect” value amounted to -1.029%.

For `COCCN(C/C=C/c1ccccc1)Cc1ncc[nH]1`, the “Percent Effect” value is 14.48%.

For `Cc1ccc(C(=O)Nc2ccc(N3CCC(O)CC3)c(C#N)c2)s1`, the “Percent Effect” value worked out at 25.13%.

For the compound `Cc1cc(N2CCC(CO)(CC3CCCCO3)CC2)c2ccccc2n1` (stereo unspecified), the “Percent Effect” value is listed as -3.721%.

Take `CCCn1cc(NC(=O)c2cccc(CN3CC[C@H](O)C3)c2)nn1`: the “Percent Effect” value is 18.76%.

On to `Fc1ccc(CN2CCO[C@H]3[C@H](OCc4ccncc4)CC[C@@H]32)cc1.O=C(O)C(F)(F)F.O=C(O)C(F)(F)F`, for which the “Percent Effect” value worked out at 22.03%.

`CC(c1ccccn1)N(C)Cc1cccc(C(=O)Nc2nccn2C)c1` (stereo unspecified): the “Percent Effect” value was 74%.

On to `CC(C)c1cc(C(=O)NC2CCN(CC(N)=O)CC2)nn1C(C)(C)C`, for which the “Percent Effect” value stood at 17.37%.

Take `CN(C)Cc1cc(C2CCCCN2S(=O)(=O)Cc2ccccc2)nn1C.Cl` (stereo unspecified): the “Percent Effect” value is on record as -25.85%.

Regarding `CC(C)Nc1ccnc(N2Cc3cnc(C(C)(C)C)nc3C2)n1`, the “Percent Effect” value turned out to be 52.72%.

`Cc1ccc(CN(C)C(=O)c2n[nH]c(N)c2-c2ccccc2)o1`: the “Percent Effect” value turned out to be -6.81%.

In the case of `CCOCCNc1nc(-c2ccncc2)nc2c1CCNCC2`, the “Percent Effect” value is reported as -10.32%.

In the case of `CC[C@H]1CN2CC[C@H]1C[C@@H]2CNCc1ccc(OC)cc1`, the “Percent Effect” value came out at -7.267%.

In the case of `Cc1nccc(C2CCCCN2Cc2ccccc2)n1` (stereo unspecified), the “Percent Effect” value was -13.8%.

Consider `Cc1nnc(N2CCCC3(CN(Cc4cnn(C)c4)CCO3)C2)o1.O=C(O)C(F)(F)F.O=C(O)C(F)(F)F` (stereo unspecified), for which the “Percent Effect” value came out at -20.31%.

As for `CN1CCN(C(=O)c2ncn3c2CN(C)S(=O)(=O)c2ccccc2-3)CC1.O=C(O)C(F)(F)F`, the “Percent Effect” value stood at -21.31%.

For `CCn1cc(S(=O)(=O)N(C)Cc2c(Br)cnn2CC)c(C)n1`, the “Percent Effect” value is recorded as -19.54%.

On to `Cl.Cl.Clc1cccc(C[C@@H]2NCCC[C@@H]2Nc2ccccc2)c1`, for which the “Percent Effect” value is listed as 104.8%.

For the compound `NCC(c1ccccc1)N1CCc2sccc2C1` (stereo unspecified), the “Percent Effect” value was 4.411%.

Consider `O=C(NCCCNc1ccc(C(F)(F)F)cn1)c1ccc(F)cc1`, for which the “Percent Effect” value is given as 26.36%.

Take `CCOCC1CN(Cc2ccco2)Cc2nccn2C1.O=C(O)C(F)(F)F` (stereo unspecified): the “Percent Effect” value came to -9.1%.

In the case of `CCN(CC)c1ccc(NS(=O)(=O)c2cccnc2)cn1`, the “Percent Effect” value is listed as 61.96%.

With `Cc1noc(-c2ccc(N3CCN(Cc4ncccc4C)CC3)nc2)n1`, the “Percent Effect” value is on record as -11.68%.

As for `Cc1ccccc1C1CCN(CCn2cc(-c3cccc(O)c3)nn2)C1` (stereo unspecified), the “Percent Effect” value came out at 72.96%.

On to `Cn1ccnc1-c1ccc(NCCC2COc3ccccc3O2)nn1` (stereo unspecified), for which the “Percent Effect” value stood at 44.06%.

In the case of `CC[C@@H]1N(Cc2ccc(C)o2)CCC[C@]12CCC(=O)N2CCOC.O=C(O)C(F)(F)F`, the “Percent Effect” value is reported as -28.97%.
